# Data: ChEMBL document CHEMBL1201862, “PubChem BioAssay data set” (2004)
# Screen size: about 15,000 sequences; about 620 (4.1%) were called active. Cut-off read from the data, not from the text of the source: active = GI50 up to about 1.1 µM and inactive = higher. Only a sample is shown. Measured potencies and affinities stand elsewhere.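 Exposure lasted 48 hours, with cells grown in 96-well plates and compounds tested at five concentrations. GI50 = concentration required for 50% inhibition of growth.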
# Test system: M19-MEL
# Experiment: NCI tumour cell line growth inhibition, 48 h
row,Substance,GI50 [nM]
1,"[Bis(aminomethyl)ethylmethylsilane]tetrachloroplatinum(IV), CHEMBL2146192",1520
2,"mu-(1,7-nanodiamine-N,N')bis-(cis-aminedichloroplatimum (II)), CHEMBL2146215",1360
3,"[Bis(aminomethyl)pentamethylenesilane]dichloropaltinum(II), CHEMBL2146202",5380
4,"[Bis(aminomethyl)tetramethylenesilane]dichloropaltinum(II), CHEMBL2146205",19300
5,"[Bis(aminomethyl)tetramethylenesilane]tetrachloropaltinum(IV), CHEMBL2146189",2830
6,"[Bis(aminomethyl)dimethylsilane]dichloroplatinum (II), CHEMBL2146201",15200
7,"cis-Bis[[(trimethylsilyl)methyl]amino]tetrachloroplatinum(IV), CHEMBL2146191",3370
8,"[Bis(aminomethyl)diethylsilane]tetrachloroplatinum(IV), CHEMBL2146203",2030
9,"[Bis(aminomethyl)pentamethylenesilane]tetrachloropaltinum(IV), CHEMBL2146204",2240
10,"[Bis(aminomethyl)dimethylsilane]tetrachloroplatinum(IV), CHEMBL2146190",3120
